From PubChem BioAssay AID932 (The Scripps Research Institute Molecular Screening Center, 2007)
The whole screen tested about 200,000 compounds, of which about 5,100 (2.5%) were called active.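 How the source made its calls: active means activation above the screen-wide mean activation plus 3 SD (cut at about 130% in these data); inactive means the rest.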 Shown is part of a subset that was picked to be rich in actives. Where a SMILES comes first, the peptide text is derived from it. [ ]: non-standard residue; d: D form. ξ: configuration not given here. ξM = CSCCC(N)C(=O)O

Assay: potentiators of IFN-gamma driven STAT1 reporter – cell-based, HTS, luciferase reporter, primary screen (AID 932);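 further: raw ratio to IFN-gamma control signal so 100% means no change and 0% no light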
Details: NIH 3T3 STAT1-luciferase reporter, luminescence, at 5.5 µM, hits give high values, 100% = IFN-gamma alone, no compound

Activation (% of control), inactive:
O=C(NCCc1c[nH]c2ccccc12)C(=O)NCC1CCCO1 (configuration not stated) 109%
COc1ccc(-c2cc(C(=O)NC(Cc3c[nH]c4ccccc34)C(=O)O)c(C)o2)cc1OC (configuration not stated) 93.3%
CC1(C)CC(=O)C2=C(C1)Nc1cc(C(=O)c3ccccc3)ccc1NC2c1ccccn1 (configuration not stated) 104%
Nc1nc(NCCCN2CCOCC2)nc(Nc2ccccc2)c1[N+](=O)[O-] 103%
CN(C)Cc1ccc(F)cc1Sc1cc(Cl)ccc1Cl 98.7%
COCCNC(=O)C(OC(=O)c1cccs1)c1ccc(F)cc1 (configuration not stated) 93.1%
CC(C)OC(=O)Cn1nc(C(F)(F)F)c2c1CCCC2 96.5%
COc1ccc(Br)cc1C(=O)Nc1cccc(C)c1C 95.7%
Cc1cccc(NC(=O)c2cccc(C(F)(F)F)c2)c1 107%
O=C(Oc1cccc(N2C(=O)C3C4c5ccccc5C(c5ccccc54)C3C2=O)c1)c1ccco1 (configuration not stated) 102%
Nc1ccc(-c2sc(N)nc2-c2ccccc2)cc1 94.5%
Cc1cccc(CSc2nnc(NC(=O)CSc3nnc(C)s3)s2)c1 107%
Cc1ccc(NC(=S)N(CCN(C)C)Cc2cccs2)cc1C 97.2%
COC(=O)COc1cccc2c(=O)n(CC(=O)NCCc3ccc(OC)c(OC)c3)ccc12 100%
CN(C)c1ccc(/C=N/Nc2cc(N3CCOCC3)nc(N3CCOCC3)n2)cc1 104%
C=CCN(c1ccc(Cl)cc1)S(=O)(=O)c1cccc(C(=O)OCC(=O)N(C)C)c1 97.2%
Cc1nn(-c2ccccc2)c(NC(=O)c2cccs2)c(-c2ccc(Cl)cc2)c1=O 107%
Cc1ccccc1NCC(=O)N/N=C\c1ccc([N+](=O)[O-])s1 92.7%
COc1ccc2nc(NC(=O)[C@@H]3CCCN3C(=O)c3cccs3)sc2c1 103%
Cc1oc2cc([N+](=O)[O-])c(O)c([N+](=O)[O-])c2c1C(=O)c1ccc(Br)cc1 94%
Cc1nnc(CN(C)Cc2cn[nH]c2-c2ccc(-c3ccccc3)cc2)o1 114%
CC(C)(C)NC(=O)CN1CCC(NC(=O)C23CC4CC(CC(C4)C2)C3)CC1 96.5%
N=C1C(=O)OCC1c1ccccc1NC(=O)CN1CCCCC1 (configuration not stated) 86.4%
Cc1c(C(N)=O)sc2ncn(CCOc3ccccc3)c(=O)c12 116%
COCCOC(=O)c1c(C)oc2cc(Br)c(OCC(N)=O)cc12 94.5%
Cc1ccc(S(=O)(=O)Nc2nc(C)cc(N/N=C/c3ccc(O)cc3)n2)cc1 95.6%
COc1ccc(/C(N)=N/OC(=O)CCCc2ccccc2)cc1 108%
Cc1cc(=O)[nH]c(N/N=C/c2c(C)nn(-c3ccccc3Cl)c2Cl)n1 100%
C=CCNC(=O)COC(=O)c1ccccc1C(=O)N(C)C1CCCCC1 95.6%
Cc1ccc(-n2cc3ccc([N+](=O)[O-])cc3n2)cc1 123%
O=C(Nc1ccc(Cl)cn1)c1ccc2c(c1)OCCO2 74.1%
COc1cc(/C=C2/C(=O)ON=C2C)ccc1OCc1cccc(F)c1 128%
COc1cc2c3c(c1)/C(=C1/SC(=S)NC1=O)C(=O)N3C(C)(C)C=C2C 98.1%
COc1cc(/C=N\Nc2ccc([N+](=O)[O-])cn2)ccc1OCC(=O)O 98%
O=C1CC(c2ccccc2)=NN1c1ccc([N+](=O)[O-])cc1 104%
O=C1CN(C(=O)COC(=O)c2cnc(Cl)c(Cl)c2)c2ccccc2N1 92.8%
CCOc1ccc2nc(NCCNS(=O)(=O)c3ccccc3)c(C#N)cc2c1 102%
CCOc1cc(/C=C(/C#N)c2ccc(Cl)cc2)cc(Cl)c1OCC(=O)O 56.1%
O=C(CC1C(=O)NCCN1Cc1ccc(-c2ccccc2)cc1)NCC1CCOCC1 (configuration not stated) 102%
COc1cc(SC)ccc1C(=O)Nc1cc(C)ccn1 102%
Cc1nn(-c2ccccc2)c2c1C(c1cccc([N+](=O)[O-])c1)N(c1ccccc1)C(=O)N2 (configuration not stated) 97.4%
CC(C)C(=O)Nc1ccc(C(=O)NNC(=O)c2cccs2)cc1 102%
Cc1ccccc1N(C(=O)Cc1cccs1)C(C(=O)NC1CCCCC1)c1cn(C)nc1C (configuration not stated) 96.2%
Cc1ccc(-c2nn(-c3ccccc3)cc2C(=O)Nc2cccc(S(=O)(=O)N3CCOCC3)c2)cc1 102%
O=C(/C=C/c1cccs1)NCc1cccnc1 101%
CN1CCN(S(=O)(=O)c2ccc(NC(=O)c3ccco3)cc2)CC1 98.8%
Cc1ccc(NC(=O)c2oc(=O)c3ccccc3c2-c2ccccc2)c(C)c1 97.1%
O=C(O)c1ccn(COc2ccc(Br)cc2)n1 101%
COc1ccc(-c2csc(Nc3ccc(O)cc3)n2)cc1 110%
CCOC(=O)c1c(C)n(C)c2ccc(OC)c(NS(=O)(=O)CC)c12 111%
CCc1ccc(C2N3CC4([N+](=O)[O-])CN2CC([N+](=O)[O-])(C3)C4(C)C)cc1 (configuration not stated) 90.6%
Cn1ncc(N2CCN(S(=O)(=O)c3ccc(Br)cc3)CC2)c(Cl)c1=O 110%
COc1cccc(C(=O)NNC(=O)c2ccccc2Br)c1 98.2%
O=C(CN(CC1CCCO1)C(=O)CNS(=O)(=O)c1ccc(F)cc1)NCc1ccco1 (configuration not stated) 109%
COc1ccc(CN2CCCC(CNC(=O)c3ccc(F)cc3)C2)cc1OC (configuration not stated) 97.8%
CCOc1ccc2nc(Nc3nc4ccc(NC(C)=O)cc4s3)sc2c1 106%
Cc1ccccc1NC(=S)NNC(=O)c1cccc(Br)c1 104%
Cc1ccc(NC(=S)N(CCN2CCCCC2)Cc2ccco2)cc1C 98%
COc1ccc(C(C(=O)NC2CCCCC2)N(C(=O)Cc2c[nH]c3ccccc23)c2ccccc2)cc1OC (configuration not stated) 105%
O=C(Nc1ccc2c(c1)C(=O)OC2)Nc1cccc2ccccc12 93.7%
O=C(Cc1cccc2ccccc12)Nc1ccc2oc(-c3ccccc3)nc2c1 102%
CCc1ccc(NC(=O)N2CCN(c3ccccc3)CC2)cc1 109%
CSCCC(=O)N1CCCC(CNC(=O)c2ccccc2Cl)C1 (configuration not stated) 96.7%
Cc1ccc(-n2[nH]c(C)c(/C=N/NC(=O)c3cccc([N+](=O)[O-])c3)c2=O)cc1C 101%
CCOc1cc2[nH]c(=O)n(Cc3ccc(C(=O)NCCCN4CCCC4=O)cc3)c(=O)c2cc1OCC 92.1%
Cc1cccc(S(=O)(=O)CC(=O)Nc2nc(-c3ccccc3)cs2)c1 105%
CNC(=O)COC(=O)c1cc(-c2ccc(OC)cc2)nc2ccccc12 99.7%
Cc1cc(O)ccc1-c1cnc2ccccc2n1 108%
Cc1ccc(NC(=O)OCc2cncs2)cc1 118%
COc1ccc(-c2ccc(CCC(=O)O)n2-c2ccc(O)cc2)cc1 101%
COc1ccc(Br)cc1CN(C)CC(=O)Nc1cc(Cl)cc(Cl)c1 105%
CCN(CCn1cccn1)Cc1cn[nH]c1-c1ccc(OC)cc1F 89%
O=C(Nc1ccncc1)c1ccccc1[N+](=O)[O-] 105%
CCNC(=S)NNC(=O)C1CCN(Cc2ccccc2)CC1 90.4%
COC(=O)CNC(=O)C(CCSC)NC(C)=O (configuration not stated) (Ac-[ξM]-Gly-OMe) 99.5%
CSc1ccc(/C=N\NC(=O)COc2ccc(Cl)cc2Br)cc1 103%
CCc1nc(C)cn1S(=O)(=O)c1cc([N+](=O)[O-])ccc1Cl 87.5%
O=S(=O)(ON(c1ccccc1)S(=O)(=O)c1ccccc1)c1ccccc1 105%
N#C/C(=C1\CCCN1)c1nc(-c2ccccc2)cs1 105%

Activation (% of control), active:
CCC(C)(C)C1CCC(=NNC(=O)c2ccc(Br)o2)CC1 (configuration not stated) 129%
CCS(=O)(=O)n1nc(-c2ccccc2)nc1SCc1ccccc1 130%
O=C(Cn1ncc(N2CCCC2)c(Br)c1=O)c1ccc(Cl)cc1 130%
Cc1cccc(NC(=O)Nc2ccc3c(c2)OCO3)n1 168%
COc1ccc(C2Nc3ccccc3C(=O)N2c2ccc(Cl)cc2)cc1Cn1cc([N+](=O)[O-])cn1 (configuration not stated) 181%
COc1ccc(-n2cnc3cc(NCc4ccco4)ccc32)cc1 137%
c1ccc(CSc2nnc(-c3ccco3)n2Cc2ccccc2)cc1 144%
O=C(NCCSc1ccccc1)c1ccco1 134%
CC(=O)c1sc(N/N=C\c2ccc(C)cc2)nc1C 166%
CN(C)c1ccc(/C=N/NC(=O)c2ccc(Cn3cc(Br)cn3)o2)cc1 135%
c1ccc(CN=C2Nc3ccccc3CS2)nc1 135%
N/C(=N\OC(=O)Cc1ccc([N+](=O)[O-])cc1)c1ccccn1 139%
S=C(c1ccc(-c2ccccc2)o1)N1CCCCC1 138%
Cc1ccc(NC(=O)Nc2ccc3oc(C)nc3c2)cc1 177%
CCN(CC)C(=O)c1sc2nc(-c3ccccc3)ccc2c1N 146%
O=C(/C=C/c1cnc2ccccc2n1)NC1CCCCCC1 142%
COc1ccc(-c2csc(NC(=O)COC(=O)c3ccc(Br)o3)n2)cc1 129%
Cc1ccc(Nc2nc(-c3ccc(O)cc3O)cs2)nc1 143%
NS(=O)(=O)c1ccc(Nc2nc(-c3ccccc3)cs2)cc1 131%
c1cnc(Nc2nc(-c3ccc4ccccc4c3)cs2)nc1 164%
COc1ccc(/C=C/C(=O)Nc2ccc(C34CC5CC(CC(O)(C5)C3)C4)cc2)cc1OC 141%
Fc1ccc2nc(Nc3nc4c(s3)CCCC4)sc2c1 162%
O=C(Nc1ccc2oc(-c3ccccc3F)nc2c1)c1ccco1 170%
